# Laboratory results as given in ChEMBL document CHEMBL4513216, “Probing the Open Global Health Chemical Diversity Library for Multistage-Active Starting Points for Next-Generation Antimalarials” (ACS Infect Dis, 2020).
# Out of some 69,000 compounds screened, about 8,600 (12%) showed an effect of 50% or more. Only a selection was taken, and strong results are over-represented in it overall.
# Test system: Plasmodium berghei
# Assay: Screen against P. berghei liver stage (PbLuc), transformed with Luciferase, at 10uM
# Assay type: functional, HepG2
# Details: tested at 10 uM
row,SMILES,INHIBITION
1,Cc1cc(C)n(Cc2ccc(C(=O)N3CCOCC3(C)C)cc2)n1,27.9%
2,O=C(c1c[nH]cn1)N1CCOCC2(C1)CN(c1ccccc1)C(=O)CO2 (stereo not given),8.52%
3,COC(=O)[C@@H](Nc1nc(C2CCCC2)nc2c1cnn2C)[C@@H](C)O,10.9%
4,CN1CCC(NC(=O)Nc2cnn(-c3ccccc3Cl)c2)C1=O (stereo not given),37.7%
5,CN(Cc1ccccc1OC(F)(F)F)C(=O)C1CCCN(C(N)=O)C1 (stereo not given),-116%
6,Cc1cnn(CC2CCCCN2C(=O)c2ccc3nncn3c2)c1 (stereo not given),35.9%
7,COCc1ccc(C(=O)N2CCC(Oc3ccccc3)(C(=O)O)CC2)o1,-11.6%
8,CCOc1cccc(C(=O)NCCC(=O)NCc2ccncc2)c1,-5.78%
9,O=C(COCCc1ccccc1)N1CCCC(n2cccn2)C1 (stereo not given),61.9%
10,CCc1ccsc1C(=O)N1CCCN(Cc2cscn2)CC1,-16%
11,O=C(NCc1cccnc1)[C@H]1C[C@@H]2CCN(c3ccncn3)C[C@H]2O1,48%
12,Cc1nn(C)c(Cl)c1C1CCCN1Cc1nc(C2CC2)no1 (stereo not given),37.4%
13,CN(C)S(=O)(=O)N1CCC2(CC1)CC(Oc1ccccn1)CO2 (stereo not given),-60.2%
14,CC(=O)N1CCCC1c1nccc(C)n1 (stereo not given),21.6%
15,CCN(C)S(=O)(=O)N[C@H]1CN(c2ccc(F)cn2)C[C@@H]1C(C)C,64.5%
16,Cc1c(C)n(CC(O)CN2CCC(C)CC2)c2c(Cl)cccc12 (stereo not given),37.3%
17,COCCn1ccnc1C1CCCN(c2ncnc3c2CCC3)C1 (stereo not given),57.5%
18,Nc1cccnc1N1CCC(c2ccccc2)CC1,6.29%
19,CC(C)N(Cc1ccccc1)C(=O)c1cc(C2CCCN2C)ccn1 (stereo not given),-18.9%
20,COc1ccc(F)c(CN2CCCC3(CCN(C4CCOCC4)C3)C2)c1 (stereo not given),77.8%
21,CNC(=O)c1cnc(C=Cc2cc(OC)c(O)c(OC)c2)s1,50%
22,O=C(c1cc(F)cc(F)c1)N1CCC(O)(C(F)(F)F)CC1,25.4%
23,Cc1ncc2c(c1CNC(=O)C1(c3ccc(F)cc3)CC1)CCNC2,61.9%
24,COCC(=O)N1CCC2(CC1)CC(CC(=O)NC1CC1)c1ccccc12 (stereo not given),25.6%
25,NC(=O)C1CCN(C(=O)Cn2ccc3cc(Br)ccc32)CC1,30.6%
26,CCN1CC(CN(C)c2cc(C)nc(N)n2)Oc2ccccc21 (stereo not given),82.4%
27,Cc1sc2ncnc(N3CCC(N(C)Cc4cnn(C)c4)CC3)c2c1C,61.2%

row,SMILES,INHIBITION
1,CCN(Cc1cccnc1)CC1(C)Cc2c(N)nc(N)nc2O1 (stereo not given),4.57%
2,CCNC(=O)[C@@H]1C[C@H](N)CN1c1cc(CC)nc(N(C)C)n1,-69.6%
3,CC(=O)N1CCCN(C2CCCCc3ccccc32)CC1 (stereo not given),55.4%
4,CC(C)CN1C(=O)CO[C@@H]2CN(C(=O)N3CCOCC3)C[C@H]21,29%
5,CN1CC2(CCCN(Cc3cccc(Oc4ccccc4)c3)C2)OC1=O (stereo not given),42.5%
6,CCN(Cc1cccc2c1OCO2)C(=O)NCCOC,31.3%
7,Cc1cnc(CN(C)C(=O)C23CNCC2CNC3)[nH]1 (stereo not given),58.4%
8,COCCC(=O)N1CCC(c2ncncc2-c2ccnc(N)c2)C1 (stereo not given),0.696%
9,O=S(=O)(c1cnccc1N1CCN(CCO)CC1)N1CCOCC1,36.8%
10,COc1ccccc1C(=O)NC(c1ccccn1)C1CCC(CN)CC1 (stereo not given),44.1%
11,O=S(=O)(c1ccc2c(c1)OCCO2)N1CCC(OCc2ccccn2)C1 (stereo not given),-35.2%
12,CC(=O)c1c(C)nn(S(=O)(=O)c2ccc(F)cc2)c1C,53.8%
13,CCN(CC)C(=O)CSc1nc2nc(C)ccc2o1,-4.76%
14,CN1CC2(CCCN(Cc3ccc(Oc4ccccc4)cc3)C2)OC1=O (stereo not given),55%
15,CN(C)C(=O)c1cc2c(nc1NCC1CC1)CCN(CC1CC1)CC2,38.2%
16,O=C1NCCN1C1CCN(CCOc2cccc3ccccc23)CC1,69.1%
17,O=C1CC(c2ccncc2)C2(CCN(CCc3ccccc3)CC2)N1 (stereo not given),90.8%
18,CC(C)C(C)N(Cc1ccccn1)Cc1ccco1 (stereo not given),16.3%
19,CNC(=O)N1CCc2nc(C(=O)NCc3cccc(OC)c3)sc2CC1,70.7%
20,Cc1nnc(-c2cccc(C#N)c2)n1C1CCCN(C(C)C)C1=O (stereo not given),-18.9%
21,CC(C)C(=O)N1CCC(C)(c2cc(O)[nH]n2)CC1,-4.87%
22,CN(Cc1nnc(-c2ccco2)o1)C(C(N)=O)c1cccc(F)c1 (stereo not given),61.5%
23,COc1ccccc1N1CCN(C(=O)c2ccoc2)CC1,-17.4%
24,CCc1nnc2n1CCN(C(=O)c1ccc3c(c1)nnn3C)C2,-8.66%
25,COc1ccc(CN2C[C@@H]3COC[C@]3(COc3cccnc3)C2)cc1,24%
26,CCCc1nc(CN(CC)Cc2ccc(S(C)(=O)=O)cc2)no1,-21.9%
27,O=C(Nc1c(N2CCCC2)cccc1N1CCCC1)c1cnsn1,42.4%

row,SMILES,INHIBITION
1,Cc1cccc(CSc2nnc(C)n2CC(N)=O)c1,57.7%
2,COC(=O)NCCCn1ccnc1-c1ccccc1,-17.4%
3,Cc1ccc(C(=O)N2CCO[C@H]3[C@H](OCCN(C)C)CC[C@@H]32)o1,-26.1%
4,CN(C)c1ncccc1NC(=O)C1CN(Cc2ccccc2)CCO1 (stereo not given),85.1%
5,O=C(C1CCC1)N1CCC2(CCCN2CC2CC2)CC1,22.3%
6,Cc1ccc(C(=O)NCCSCc2cccs2)cn1,8.75%
7,Cc1ccc(OCC(=O)NS(=O)(=O)c2cccnc2)cc1C,1.48%
8,CC(c1nc(C(C)(C)C)no1)N1CCN(c2ccc(C#N)cn2)CC1 (stereo not given),23.9%
9,Cc1ccc(Cl)c(C)c1NC(=O)N1CCCN(Cc2ccccn2)CC1,46.3%
10,Cc1csc(C(Cc2ccsc2)NC(=O)C2CCN(S(C)(=O)=O)CC2)n1 (stereo not given),-11.7%
11,Cc1cc2ccccc2n1CCC(=O)N1CCCC2(CC1)CNC(=O)O2 (stereo not given),65.7%
12,Cc1nc(CN2CCC(C(=O)O)(n3ccc(-c4ccco4)n3)CC2)co1,5.14%
13,CCCC(C)C(=O)Nc1ccc(OC)nc1N1CCN(C(C)=O)CC1 (stereo not given),29.4%
14,CN(C)C(=O)CO[C@@H]1CC[C@H]2[C@H]1OCCN2c1ncccn1,20.1%
15,O=C1[C@H]2CN(CC3CC3)C[C@H]2CN1Cc1cccc(F)c1,39.8%
16,CC(C)(C)C(=O)N1CCC2(CNS(=O)(=O)c3cnccc3O2)C1 (stereo not given),53.2%
17,COCCN(C(=O)c1ccccn1)c1nc2c(s1)CCc1c-2cnn1C,59.3%
18,COc1ccnc(N2CCN(C(=O)CN3CCOCC3)CC2)n1,31.9%
19,Cc1cnn(CC(C)NCc2ccc(-n3cccn3)cc2)c1 (stereo not given),-1.58%
20,CCOCC1c2c(ncn2C(C)C)CCN1C(=O)CC (stereo not given),29.8%
21,Cc1n[nH]c(C)c1-c1cnc(C2CCN(S(C)(=O)=O)CC2)cn1,11.1%
22,O=C(NCCNc1ccc(C(F)(F)F)cn1)c1ccc(Br)cc1,-18%
23,COC[C@@H]1CCC[C@@]12CN(C(=O)N(C)C)CCO2,28.5%
24,CN(CC1(CO)CCC1)c1nc2c(c(=O)[nH]1)Cc1ccccc1OC2,57.8%
25,Cc1cc(C)n(CC2CCCN2C(=O)c2cnccn2)n1 (stereo not given),-3.7%
26,Cc1c(Br)cccc1C(=O)NCC1CCNCC1,39.7%
27,CCCc1nnc(N2CC[C@](C)(O)[C@H](C)C2)s1,-50.3%

row,SMILES,INHIBITION
1,Cc1nc2c(c(C)c1CC(=O)NCc1ccccc1F)c(=O)[nH]n2C,39.2%
2,CCS(=O)(=O)CC(=O)NC(c1ccc(F)cc1)C1CCCC1 (stereo not given),42.6%
3,CCOC(=O)[C@H]1CNC[C@H]1C(=O)OCC,22%
4,CN(CCc1ccncc1)Cc1nccn1Cc1ccccc1,11.6%
5,CN(C)CCN1CCO[C@H]2CN(C(=O)c3ccsc3)C[C@H]21,6.67%
6,CC(=O)c1cccc(NC(=O)NCCOCC2CC2)c1,-35.9%
7,Cn1cc(-c2nc(C(=O)N3CCCC3Cn3cccn3)cs2)cn1 (stereo not given),40.2%
8,CC(C)c1ccc2c(c1)CCCN2C(=O)CN(C)S(C)(=O)=O,48.3%
9,Cc1nc(C)n(C2CCCN(C(=O)c3cncnc3C)C2)n1 (stereo not given),1.563%
10,COc1ccccc1CN1CCc2c(nc(-c3ccccn3)[nH]c2=O)C1,25.6%
11,CNC(=O)CN1CCCC12CCN(C(=O)c1ccsc1)CC2,-0.937%
12,COc1cccc(CNCc2cccnc2-n2cccn2)c1OC,16.2%
13,Cc1nc(-c2ccccc2)n(CC(=O)NC2CCCCC2)n1,37.4%
14,Cc1cc(NC(=O)CNC(C)(C)c2nc(C)c(C)s2)no1,26.6%
15,CCC[C@@H]1CN(Cc2cc3c(cc2OC)OCCO3)C[C@H]1C(=O)O,54.4%
16,c1cnc(N2CCCC3(CCN(Cc4cccs4)C3)C2)nc1 (stereo not given),-20.8%
17,c1ccc(Cc2noc(-c3ccc(NCC4CCCOC4)nc3)n2)cc1 (stereo not given),18.8%
18,CN(C(=O)CCc1ccsc1)S(C)(=O)=O,37.4%
19,CC(C)Oc1ncnc2c1CCN(Cc1ccc(F)cc1)CC2,60.3%
20,Cc1ccc(CN(C)C(=O)C(C)n2ccnc2C(C)C)o1 (stereo not given),33%
21,COc1cc(-c2cc(OC)c(OC)c(OC)c2)ncn1,-7.79%
22,Cc1nc2cc(-c3nccn3C)nn2c(N2CCCC(CO)C2)c1C (stereo not given),-15.9%
23,Cc1cnc(N2CCC3(CC2)COCCN(C(C)C)C3)nc1,12.2%
24,Clc1ccccc1C1(c2ccnc(-c3ncccn3)n2)CCNCC1,33.5%
